{"source": "PubChem BioAssay (NCATS)", "key": {"[1]": {"test": "qHTS for differential inhibitors of proliferation of Plasmodium falciparum line 3D7 (AID 1876); further: potency means the concentration at half of the fitted maximal effect"}, "[2]": {"test": "qHTS for differential inhibitors of proliferation of Plasmodium falciparum line D10 (AID 1877);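 further: potency means the concentration at half of the fitted maximal effect; parasites grown with compound for 72 h before DNA staining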"}, "[3]": {"test": "qHTS for differential inhibitors of proliferation of Plasmodium falciparum line Dd2 (AID 1882); further: potency means the concentration at half of the fitted maximal effect; nearly all actives have a fitted effect of over 65% in size", "details": "Potency: Plasmodium falciparum Dd2 proliferation inhibition", "procedure,_shortened": "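Dd2-infected erythrocytes (0.3% parasitemia, 2.5% hematocrit final) incubated with compound 72 h at 37 C, 5% CO2; lysed with saponin/Triton buffer containing SYBR Green I, incubated overnight in the dark, then read by fluorescence (485/535 nm). Normalized to 0.29 uM artemisinin and DMSO.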"}, "[4]": {"test": "qHTS for differential inhibitors of proliferation of Plasmodium falciparum line HB3 (AID 1886);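 further: potency means the concentration at half of the fitted maximal effect; parasites grown with compound for 72 h before SYBR Green readout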", "details": "Potency: Plasmodium falciparum HB3 proliferation inhibition"}, "[5]": {"target": "Ferritin light chain (Equus caballus) (UniProt P02791)", "test": "qHTS Validation Assay for Identification of Novel General Anesthetics (AID 2323); further: series mostly up to about 77 µM", "procedure,_shortened": "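Normalized fluorescence response, scaled between free 1-AMA and 1-AMA/apoferritin complex, fitted to a four-parameter Hill equation for concentration-effect values. Binding mix: 10 uM horse-spleen apoferritin, 50% saturated 1-AMA in PBS; read 380/535 nm after 10 min.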"}, "[6]": {"target": "ATP-dependent DNA helicase Q1 (Homo sapiens) (UniProt P46063)", "sequence (P46063 whole entry, looked up)": "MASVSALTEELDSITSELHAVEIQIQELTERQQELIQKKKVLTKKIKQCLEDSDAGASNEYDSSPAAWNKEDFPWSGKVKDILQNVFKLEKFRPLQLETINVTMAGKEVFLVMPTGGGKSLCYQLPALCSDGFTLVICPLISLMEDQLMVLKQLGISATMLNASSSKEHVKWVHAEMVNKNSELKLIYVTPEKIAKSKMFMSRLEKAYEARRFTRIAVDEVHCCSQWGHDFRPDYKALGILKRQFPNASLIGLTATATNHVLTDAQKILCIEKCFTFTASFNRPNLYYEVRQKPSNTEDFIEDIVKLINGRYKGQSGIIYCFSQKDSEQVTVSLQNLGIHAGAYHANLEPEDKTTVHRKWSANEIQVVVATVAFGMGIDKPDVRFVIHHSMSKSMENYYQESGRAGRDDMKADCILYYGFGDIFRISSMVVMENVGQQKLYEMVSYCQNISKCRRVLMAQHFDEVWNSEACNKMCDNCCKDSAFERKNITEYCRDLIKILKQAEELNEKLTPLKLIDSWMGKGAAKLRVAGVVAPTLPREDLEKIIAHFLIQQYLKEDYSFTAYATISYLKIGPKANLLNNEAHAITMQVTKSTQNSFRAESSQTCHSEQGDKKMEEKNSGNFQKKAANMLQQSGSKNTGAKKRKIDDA", "test": "qHTS Validation Assay for Inhibitors of RecQ-Like Dna Helicase 1 (RECQ1) (AID 2353)", "procedure,_shortened": "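50 nM RECQ1T1 preincubated 15 min with compound in Tris pH 8.0 buffer with MgCl2, DTT, Tween-20 and 2.5 ug/ml poly(dI-dC); started with 200 nM TAMRA/BHQ-2 forked duplex and 2 mM ATP. Unwinding read as fluorescence (525/598 nm), two reads 2 h apart.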"}, "[7]": {"test": "High Content Imaging Cell-Based qHTS for Inhibitors of the mTORC1 Signaling Pathway in MEF Cells (AID 2667);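 further: Tsc2-/- p53-/- MEFs stably re-expressing wild-type Tsc2 exposed 24 h; series mostly up to about 38 µM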", "procedure,_shortened": "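Immunofluorescence for rpS6 phosphorylation in MEFs of Tsc2-/-, p53-/- background rescued with WT Tsc2. Compound exposure lasted 24 hrs. Inhibition was scored against rapamycin-treated control wells.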"}, "[8]": {"test": "Validation screen for small molecules that induce DNA re-replication in MCF 10A normal breast cells (AID 463097); further: nearly all actives have a fitted effect of over 60% in size", "procedure,_shortened": "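Following 48 hr compound incubation (37 C, 5% CO2), MCF 10A cells receive Hoechst for 40 min at 37 C. Nuclei are then scanned (excitation 405 nm, emission 500-530 nm) for total fluorescence intensity.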"}, "[9]": {"target": "Ubiquitin carboxyl-terminal hydrolase 2 (Homo sapiens) (UniProt O75604)", "sequence (O75604 whole entry, looked up)": "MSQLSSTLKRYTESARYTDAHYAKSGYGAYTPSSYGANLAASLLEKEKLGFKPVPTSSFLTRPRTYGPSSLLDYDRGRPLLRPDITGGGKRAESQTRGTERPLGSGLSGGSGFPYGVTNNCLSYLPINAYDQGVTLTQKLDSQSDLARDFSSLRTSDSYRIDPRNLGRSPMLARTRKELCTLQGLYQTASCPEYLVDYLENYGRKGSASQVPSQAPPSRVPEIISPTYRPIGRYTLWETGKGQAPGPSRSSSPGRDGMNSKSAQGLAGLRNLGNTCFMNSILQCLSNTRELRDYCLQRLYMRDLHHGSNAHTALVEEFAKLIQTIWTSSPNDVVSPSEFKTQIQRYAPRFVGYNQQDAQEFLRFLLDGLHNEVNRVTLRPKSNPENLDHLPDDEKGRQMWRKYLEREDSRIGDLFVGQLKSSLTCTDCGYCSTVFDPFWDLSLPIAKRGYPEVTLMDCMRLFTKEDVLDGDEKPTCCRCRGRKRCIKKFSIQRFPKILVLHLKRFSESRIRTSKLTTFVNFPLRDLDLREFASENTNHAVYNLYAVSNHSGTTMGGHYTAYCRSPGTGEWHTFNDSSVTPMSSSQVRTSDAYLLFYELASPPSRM", "test": "qHTS Validation Assay for Inhibitors of Ubiquitin-specific Protease USP2a Using CHOP2 as the Reporter (AID 463106)", "procedure,_shortened": "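10nM USP2 core + cpd, 30min RT; add 25nM Ub-CHOP2/25nM substrate; 60min RT; FI 485/531nm. Buffer Tris pH 8.0, CaCl2, BME, CHAPS. Norm. to NEM = 100% inhibition; time-zero read flags fluorescent artifacts.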"}, "[10]": {"target": "DNA polymerase III PolC-type (Bacillus subtilis (strain 168)) (UniProt P13267)", "test": "qHTS Validation Assay for the Inhibitors of DNA Replication in Gram-Positive Bacteria (AID 485295);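 further: reconstituted holoenzyme with PolC plus beta clamp SSB and primase; PicoGreen fluorescence of double-stranded DNA made on primed circular M13 template; series mostly up to about 57 µM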", "procedure,_shortened": "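Inhibition of DNA synthesis by the reconstituted PolC holoenzyme, monitored through PicoGreen staining of dsDNA formed from ssM13Gori, dNTPs and NTPs, with compound preincubation and room-temperature reaction.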"}, "[11]": {"target": "Tumor susceptibility gene 101 protein (Homo sapiens) (UniProt Q99816)", "sequence (Q99816 whole entry, looked up, the tested form may be a part)": "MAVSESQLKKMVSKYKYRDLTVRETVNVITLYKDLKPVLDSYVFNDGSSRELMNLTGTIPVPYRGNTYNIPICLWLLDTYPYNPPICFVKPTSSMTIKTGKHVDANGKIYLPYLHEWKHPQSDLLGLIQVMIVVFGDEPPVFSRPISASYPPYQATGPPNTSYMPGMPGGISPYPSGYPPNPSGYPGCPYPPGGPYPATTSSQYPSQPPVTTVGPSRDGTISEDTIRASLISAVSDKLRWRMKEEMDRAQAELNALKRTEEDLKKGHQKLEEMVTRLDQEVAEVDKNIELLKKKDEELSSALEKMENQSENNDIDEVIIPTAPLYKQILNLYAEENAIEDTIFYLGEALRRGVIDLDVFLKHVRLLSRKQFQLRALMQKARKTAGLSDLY", "test": "qHTS Validation Assay for Iinhibitors of HIV-1 Budding by Blocking the Interaction of PTAP/TSG101 (AID 485342; calls by dose curve)", "procedure,_shortened": "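Compound wells held the Tsg101 binding domain (10 uM) and a FITC-conjugated PTAP peptide (50 nM) in buffer at pH 7.5 containing 0.15 M NaCl and 0.01% Tween 20; polarization was recorded after 20 min, r.t.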"}, "[12]": {"target": "Beta-2 adrenergic receptor (Homo sapiens) (UniProt P07550)", "sequence (P07550 whole entry, looked up)": "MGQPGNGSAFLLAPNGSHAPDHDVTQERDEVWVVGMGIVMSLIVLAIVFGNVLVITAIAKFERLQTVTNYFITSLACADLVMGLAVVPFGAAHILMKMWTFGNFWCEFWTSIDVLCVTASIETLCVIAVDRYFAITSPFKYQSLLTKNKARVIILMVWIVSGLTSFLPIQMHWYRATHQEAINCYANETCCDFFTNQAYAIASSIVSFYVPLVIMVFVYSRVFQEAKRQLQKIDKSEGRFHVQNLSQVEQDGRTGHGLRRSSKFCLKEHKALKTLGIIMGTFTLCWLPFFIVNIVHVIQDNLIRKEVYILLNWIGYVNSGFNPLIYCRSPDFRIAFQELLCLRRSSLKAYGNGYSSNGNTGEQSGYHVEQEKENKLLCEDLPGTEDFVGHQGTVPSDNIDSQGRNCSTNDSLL", "test": "qHTS validation assay of beta-arrestin-biased ligands of beta2-adrenergic receptor (AID 485366)", "procedure,_shortened": "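Tango cells (recombinant beta2-AR with recombinant beta-arrestin; recruitment releases tTA driving luciferase) were treated with compounds titrated up to 46 microM for 18 hr at 37 degrees C. Luminescence gave %Activity, and concentration-response curves were curve-classified.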"}, "[13]": {"target": "Thioredoxin reductase 1, cytoplasmic (Rattus norvegicus) (UniProt O89049)", "sequence (O89049 whole entry, looked up)": "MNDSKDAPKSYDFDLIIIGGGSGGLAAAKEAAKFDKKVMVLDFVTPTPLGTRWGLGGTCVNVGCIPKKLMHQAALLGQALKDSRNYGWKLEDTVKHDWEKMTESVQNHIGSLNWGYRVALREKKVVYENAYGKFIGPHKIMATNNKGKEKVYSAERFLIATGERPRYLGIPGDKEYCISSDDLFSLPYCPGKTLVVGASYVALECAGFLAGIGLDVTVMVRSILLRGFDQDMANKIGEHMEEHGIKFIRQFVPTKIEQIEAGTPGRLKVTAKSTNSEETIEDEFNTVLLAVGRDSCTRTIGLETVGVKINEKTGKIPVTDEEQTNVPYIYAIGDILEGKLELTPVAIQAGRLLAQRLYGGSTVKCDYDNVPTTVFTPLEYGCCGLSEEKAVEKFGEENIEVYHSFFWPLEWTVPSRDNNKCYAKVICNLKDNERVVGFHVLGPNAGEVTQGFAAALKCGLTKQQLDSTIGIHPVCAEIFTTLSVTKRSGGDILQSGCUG", "test": "qHTS Assay for Substrates of Mammalian Selenoprotein Thioredoxin Reductase 1 (TrxR1) (AID 488772);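 further: series mostly up to about 57 µM; a drop in NADPH fluorescence below the no-compound background marks a TrxR1 substrate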", "procedure,_shortened": "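Quantitative HTS in Tris-HCl buffer at pH 7.5 with EDTA and Tween-20, using rat TrxR1, 400 uM NADPH and 400 uM selenite (final). A fall in initial NADPH fluorescence relative to background marked substrate behaviour.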"}, "[14]": {"target": "Thioredoxin reductase 1, cytoplasmic (Rattus norvegicus) (UniProt O89049)", "test": "qHTS Assay for Inhibitors of Mammalian Selenoprotein Thioredoxin Reductase 1 (TrxR1) (AID 488773); further: potency means the concentration at half of the fitted maximal effect; nearly all actives have a fitted effect of over 40% in size", "details": "Potency: inhibition", "procedure,_shortened": "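Steps: enzyme (90 nM) plus NADPH (400 uM final), 5 min at ~22 deg C; compound added, 15 min; selenite (400 uM final) added; fluorescence followed for 8 min. Concentration-response curves derived from the normalized delta values.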"}, "[15]": {"target": "Flap endonuclease 1 (Homo sapiens) (UniProt P39748)", "sequence (P39748 whole entry, looked up)": "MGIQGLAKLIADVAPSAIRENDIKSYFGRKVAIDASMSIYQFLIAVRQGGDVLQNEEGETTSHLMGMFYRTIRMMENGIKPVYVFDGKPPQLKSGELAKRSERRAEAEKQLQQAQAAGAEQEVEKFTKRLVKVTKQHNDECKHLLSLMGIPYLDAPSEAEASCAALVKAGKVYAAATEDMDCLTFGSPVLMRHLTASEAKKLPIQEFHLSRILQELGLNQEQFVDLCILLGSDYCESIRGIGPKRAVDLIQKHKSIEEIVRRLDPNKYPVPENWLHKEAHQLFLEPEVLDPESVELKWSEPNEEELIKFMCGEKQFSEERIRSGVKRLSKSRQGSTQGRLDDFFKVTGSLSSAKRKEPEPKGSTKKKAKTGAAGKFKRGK", "test": "qHTS Validation Assay for the Inhibitors of Human Flap endonuclease 1 (FEN1) (AID 488816)", "procedure,_shortened": "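Readings taken at 0 and 15 min after starting the reaction with 50 nM (final) substrate supplied the signal. Compounds had first sat with 10 nM FEN1 reagent for 15 min at room temperature. Values come from Hill-equation concentration-response fits.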"}, "[16]": {"target": "M-phase phosphoprotein 8 (Homo sapiens) (UniProt Q99549)", "test": "qHTS Validation Assay for Inhibitors for MPP8 Chromodomain Interactions with Methylated Histone Tails (AID 488949);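 further: AlphaScreen signal from MPP8 chromodomain bound to biotinylated H3K9me3 peptide; top concentration of the series differs between compounds; nearly all actives have a fitted effect of over 55% in size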", "procedure,_shortened": "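Chemiluminescent proximity assay: histidine-tag capture via nickel acceptor beads, biotin peptide via streptavidin donor beads. Protein and peptide each at 50 nM, pH 7.4, with 30 min incubations at room temperature for complex formation, compound exposure and bead binding.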"}, "[17]": {"target": "Transient receptor potential cation channel subfamily V member 1 (Homo sapiens) (UniProt Q8NER1)", "sequence (Q8NER1 whole entry, looked up)": "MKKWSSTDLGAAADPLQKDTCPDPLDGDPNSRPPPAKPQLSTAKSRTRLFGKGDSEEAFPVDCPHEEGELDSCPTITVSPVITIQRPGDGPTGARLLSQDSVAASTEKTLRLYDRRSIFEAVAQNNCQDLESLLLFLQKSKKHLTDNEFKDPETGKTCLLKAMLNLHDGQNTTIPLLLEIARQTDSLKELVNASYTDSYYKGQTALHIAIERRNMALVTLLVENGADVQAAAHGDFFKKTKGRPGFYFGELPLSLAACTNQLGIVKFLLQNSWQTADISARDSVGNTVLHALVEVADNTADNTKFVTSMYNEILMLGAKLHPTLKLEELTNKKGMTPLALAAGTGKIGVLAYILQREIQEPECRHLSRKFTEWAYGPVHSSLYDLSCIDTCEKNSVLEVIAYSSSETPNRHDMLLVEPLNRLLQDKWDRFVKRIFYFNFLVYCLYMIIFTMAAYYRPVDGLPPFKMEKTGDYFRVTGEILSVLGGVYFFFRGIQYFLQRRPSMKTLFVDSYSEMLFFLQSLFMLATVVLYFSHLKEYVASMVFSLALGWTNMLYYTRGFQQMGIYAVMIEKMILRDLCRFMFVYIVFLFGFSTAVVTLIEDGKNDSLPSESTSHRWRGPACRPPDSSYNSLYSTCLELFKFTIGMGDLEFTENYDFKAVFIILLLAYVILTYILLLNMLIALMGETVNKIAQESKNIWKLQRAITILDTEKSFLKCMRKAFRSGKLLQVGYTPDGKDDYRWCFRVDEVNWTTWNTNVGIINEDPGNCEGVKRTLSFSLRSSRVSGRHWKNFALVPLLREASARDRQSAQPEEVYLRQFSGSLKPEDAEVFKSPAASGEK", "test": "HTS Assay for Compounds that Act as Enhancers of the Vanilloid Receptor 1 (AID 488979)", "procedure,_shortened": "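Calcium influx kinetics via Fluo-8 (480/520 nm) in TRPV1-expressing cells, 2000/well cultured overnight at 35.5C. Compound-alone read 3 min (agonist phase), followed by EC20 capsaicin challenge for 2 min (enhancer phase).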"}, "[18]": {"target": "Thyrotropin receptor (Homo sapiens) (UniProt P16473)", "sequence (P16473 whole entry, looked up)": "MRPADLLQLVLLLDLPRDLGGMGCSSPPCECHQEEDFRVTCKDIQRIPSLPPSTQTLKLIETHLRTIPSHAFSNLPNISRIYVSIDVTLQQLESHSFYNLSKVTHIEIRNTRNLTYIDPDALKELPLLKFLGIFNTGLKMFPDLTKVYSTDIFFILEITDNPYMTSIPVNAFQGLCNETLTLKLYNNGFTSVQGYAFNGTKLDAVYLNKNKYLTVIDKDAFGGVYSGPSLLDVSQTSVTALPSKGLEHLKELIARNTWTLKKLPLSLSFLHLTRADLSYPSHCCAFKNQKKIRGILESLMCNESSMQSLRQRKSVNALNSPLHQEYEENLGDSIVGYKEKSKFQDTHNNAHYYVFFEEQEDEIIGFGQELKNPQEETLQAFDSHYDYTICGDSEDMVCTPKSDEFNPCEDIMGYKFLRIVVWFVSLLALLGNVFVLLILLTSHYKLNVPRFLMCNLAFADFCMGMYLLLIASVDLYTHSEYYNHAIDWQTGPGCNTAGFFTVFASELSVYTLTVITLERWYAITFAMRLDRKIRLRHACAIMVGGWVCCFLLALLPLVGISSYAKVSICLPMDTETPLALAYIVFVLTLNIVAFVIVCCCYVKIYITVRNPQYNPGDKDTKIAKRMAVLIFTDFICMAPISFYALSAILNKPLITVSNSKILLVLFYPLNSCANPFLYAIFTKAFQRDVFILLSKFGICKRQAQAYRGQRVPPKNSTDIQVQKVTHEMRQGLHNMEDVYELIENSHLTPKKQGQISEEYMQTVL", "test": "qHTS Assay for Antagonists of the Thyroid Stimulating Hormone Receptor (AID 488980); further: series mostly up to about 58 µM", "procedure,_shortened": "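Inhibition of TSH-stimulated cAMP accumulation was quantified by homogeneous time-resolved FRET in TSHR-transfected HEK293 cells. Agonist: TSH, 4 nM final (EC80).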"}, "[19]": {"target": "D(1A) dopamine receptor (Homo sapiens) (UniProt P21728)", "sequence (P21728 whole entry, looked up)": "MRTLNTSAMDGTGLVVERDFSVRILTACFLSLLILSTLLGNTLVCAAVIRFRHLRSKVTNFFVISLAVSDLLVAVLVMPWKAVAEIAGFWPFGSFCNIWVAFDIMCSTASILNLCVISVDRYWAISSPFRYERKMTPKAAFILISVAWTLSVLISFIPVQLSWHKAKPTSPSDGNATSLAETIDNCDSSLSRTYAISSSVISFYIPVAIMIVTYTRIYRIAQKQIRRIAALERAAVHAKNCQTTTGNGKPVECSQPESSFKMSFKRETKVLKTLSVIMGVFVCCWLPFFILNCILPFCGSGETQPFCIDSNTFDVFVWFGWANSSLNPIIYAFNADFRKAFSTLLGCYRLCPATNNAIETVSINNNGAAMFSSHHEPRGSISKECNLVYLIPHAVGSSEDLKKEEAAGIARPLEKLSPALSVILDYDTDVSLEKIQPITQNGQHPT", "test": "HTS Assay for Allosteric Agonists of the Human D1 Dopamine Receptor: Primary Screen for Agonists (AID 488981)", "procedure,_shortened": "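Calcium flux in an inducible, force-coupled HEK293 Trex D1 line (overnight at 30 C): agonist mode is the 180 s kinetic read after compound; potentiator mode is the following 180 s read after dopamine at EC20.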"}, "[20]": {"target": "D(1A) dopamine receptor (Homo sapiens) (UniProt P21728)", "test": "HTS Assay for Allosteric Agonists of the Human D1 Dopamine Receptor: Primary Screen for Antagonists (AID 488983); further: nearly all actives have a fitted effect of over 65% in size", "procedure,_shortened": "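Cells are induced with tetracycline and incubated overnight at 30 C, then loaded with calcium dye for 30 to 90 minutes at room temperature. Compound addition is followed by a 180 s read, then an EC80 dopamine addition and another 180 s read.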"}}, "note": "Results filed as inconclusive are left out. Where a call stands in place of a potency, no number is given. Activity calls are given as the source filed them. Unless noted, the call rests on the fitted dose curve; in most records, active means well fitted curve in the direction sought with a large enough effect; inconclusive means small, poorly fitted or top-dose-only effect, or another doubt; inactive means no such curve, though single readings can be large; an effect the other way counts as inactive or inconclusive."}
{"smiles": "S=C(Nc1ccccc1)Nc1nccs1", "values": [{"measurement": "Potency", "setting": "[1]", "result": "7.94 µM (active)"}, {"measurement": "Potency", "setting": "[2]", "result": "12.6 µM (active)"}, {"measurement": "Potency", "setting": "[3]", "result": "11.2 µM (active)"}, {"measurement": "Potency", "setting": "[4]", "result": "8.91 µM (active)"}, {"measurement": "outcome", "setting": "[5]", "result": "inactive"}, {"measurement": "Potency", "setting": "[6]", "result": "inactive"}, {"measurement": "Potency", "setting": "[7]", "result": "inactive"}, {"measurement": "Potency", "setting": "[8]", "result": "inactive"}, {"measurement": "Potency", "setting": "[9]", "result": "inactive"}, {"measurement": "Potency", "setting": "[10]", "result": "inactive"}, {"measurement": "outcome", "setting": "[11]", "result": "inactive"}, {"measurement": "outcome", "setting": "[12]", "result": "inactive"}, {"measurement": "outcome", "setting": "[13]", "result": "inactive"}, {"measurement": "Potency", "setting": "[14]", "result": "5.97 µM (active)"}, {"measurement": "Potency", "setting": "[15]", "result": "inactive"}, {"measurement": "Potency", "setting": "[16]", "result": "inactive"}, {"measurement": "outcome", "setting": "[17]", "result": "inactive"}, {"measurement": "outcome", "setting": "[18]", "result": "inactive"}, {"measurement": "outcome", "setting": "[19]", "result": "inactive"}, {"measurement": "outcome", "setting": "[20]", "result": "inactive"}]}
